# Measurements taken from PubChem BioAssay AID1851 (National Center for Advancing Translational Sciences (NCATS), 2009).
# The whole screen tested about 16,000 compounds, of which about 5,100 (32%) were called active. About 25% were inconclusive and are not listed. The list shows a part of the results. A number with no mark means an inactive call. Calls follow the shape of the dose curve; as a rule, active = well fitted curve in the direction sought with a large enough effect; inconclusive = small, poorly fitted or top-dose-only effect, or effect the other way; inactive = no such curve, though single readings can be large or run the other way.
# Target: Cytochrome P450 3A4 (Homo sapiens) (UniProt P08684)
# Assay: Cytochrome panel assay with activity outcomes
# Settings: recombinant CYP, pro-luciferin dealkylation, luminescence, p450-cyp3a4; series mostly up to 57.1 µM; activity, negative = inhibition: at the top concentration
# % is scaled to controls: 0 for no effect and ±100 for the full control effect.
# Chain of Cytochrome P450 3A4 (Homo sapiens) (P08684 whole entry, looked up): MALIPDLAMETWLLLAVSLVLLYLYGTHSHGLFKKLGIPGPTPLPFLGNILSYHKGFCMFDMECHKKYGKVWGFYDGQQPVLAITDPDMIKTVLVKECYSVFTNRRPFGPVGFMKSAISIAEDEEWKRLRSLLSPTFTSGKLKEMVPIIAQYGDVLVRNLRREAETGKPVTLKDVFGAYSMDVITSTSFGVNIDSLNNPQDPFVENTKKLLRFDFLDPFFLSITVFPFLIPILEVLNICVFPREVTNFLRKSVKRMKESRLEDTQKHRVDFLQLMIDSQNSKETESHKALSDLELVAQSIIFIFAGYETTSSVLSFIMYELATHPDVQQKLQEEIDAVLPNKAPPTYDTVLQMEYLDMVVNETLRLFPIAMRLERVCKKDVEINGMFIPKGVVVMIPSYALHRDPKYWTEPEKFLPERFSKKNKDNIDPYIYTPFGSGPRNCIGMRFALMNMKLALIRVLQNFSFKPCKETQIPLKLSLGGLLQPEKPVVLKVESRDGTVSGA
SMILES,"activity, negative = inhibition",AC50
CN(C)C=Nc1ccc2nn(-c3ccccc3)nc2c1,-3.41% [at 2.29 µM],
Cc1ccccc1-c1nc(NC2CCNCC2)c2ccccc2n1,,inactive
CCCCN(C)CCCNC(=O)CS(=O)Cc1nc(-c2ccc(OC)c(OC)c2)oc1C (stereo unspecified),,14.1 µM (active)
CC(=O)NC(CCS(C)(=O)=O)C(=O)Nc1c(F)cccc1F (stereo unspecified),-3.35%,
CCCNC(=O)OC[C@@H]1O[C@H](c2ccccc2)C=C[C@@H]1Oc1ccc(OC)cc1,,3.98 µM (active)
CC(C)NC(=O)N1CCCC2(CCN(C(=O)c3ccncc3)CC2)C1,,15.8 µM (active)
OC[C@H]1NC[C@@H](O)[C@@H](O)[C@H]1O,-12.1%,
Cc1cc2c(c(=O)o1)[C@@H](O)[C@H]1O[C@@H]1C2=O,-17.6% [at 11.4 µM],
N#Cc1c(-c2ccc3c(c2)OCO3)ccn2nc(-c3cccc(C(F)(F)F)c3)nc12,13.4%,
CCOc1ccc(-n2c(=O)[nH]cc(C(=O)N3CCCc4ccccc43)c2=O)cc1,-29.5%,
COCCNc1nc(-c2cccc(NS(C)(=O)=O)c2)nc2ccccc12,,12.6 µM (active)
COc1ccc(C(=O)Nc2ccc3c(c2)nc(CN2CCN(C(C)=O)CC2)n3C)cc1,-0.562% [at 2.29 µM],
Cc1ccc(S(=O)(=O)NCCn2c(C)cc3ccccc32)cc1,,5.01 µM (active)
O=C(O)C[C@H]1OCC=C2C[N@@+]3([O-])CC[C@]45c6ccccc6N[C@@H]4[C@@H]1[C@H]2C[C@H]53,-0.0687% [at 11.4 µM],
CC(=O)NCCNc1ncncc1-c1ccccc1C,,2.51 µM (active)
Oc1ccccc1-c1cc(-c2ccccc2)no1,1.55%,
COC(=O)[C@@]1(Cc2ccccc2)[C@H]2c3cc(C(=O)N4CCCC4)n(Cc4ccc(S(C)(=O)=O)cc4)c3C[C@H]2CN1C(=O)c1ccccc1,,3.16 µM (active)
COc1cc(CNC(C)(C)CO)ccc1OCC(=O)Nc1ccc(Br)cc1,0.897% [at 2.29 µM],
CN1CC[C@@]2(CCCN(C(=O)c3cccc(F)c3)C2)C1,-27.3%,
Cc1ccc2c(c1)-c1c(cnn1CC(=O)O)CO2,-4.22%,
COc1ccc2c(c1)CCc1sc(NC(=O)c3ccc(C)cc3)nc1-2,,10 µM (active)
Cc1noc(C)c1C(=O)N1CCC2(CCCN(C(=O)NC(C)C)C2)CC1,-6.25%,

SMILES,"activity, negative = inhibition",AC50
CC(=O)O[C@]1(C)N=NC2(CCCCC2)O1,-7.61% [at 11.4 µM],
Cc1nc2ccc(S(=O)(=O)NC(CC(C)C)C(=O)O)cc2s1 (stereo unspecified),-3.56% [at 2.29 µM],
CCOC(=O)CC(=O)CSc1nc(-c2ccccc2)cc(-c2ccc(Cl)cc2)c1C#N,,17.8 µM (active)
N[C@@H](CSCc1ccccc1)C(=O)O,-6.14% [at 11.4 µM],
CCCS(=O)(=O)N1CCN(CC2CC=CCC2)CC1 (stereo unspecified),-20.2%,
CCCn1nc2cc(C(=O)NCCCCc3ccccc3)ccc2c1OCC,,15.8 µM (active)
COc1ccc(Cc2nnc(NC(=O)CSc3ccc(C)cc3)s2)cc1OC,,8.91 µM (active)
COc1ccc(NC(=O)COc2ccc(CNCCCN3CCOCC3)cc2OC)cc1,-19.4%,
CN(C)c1ncc2nc(-c3ccc(F)cc3)c(=O)n(CCc3ccccc3)c2n1,-2.76%,
Cc1ccc(-n2nnnc2SCC(=O)NNC(=O)c2ccco2)c(C)c1,,22.4 µM (active)
CCOC(=S)NC(=O)c1sc2ccccc2c1Cl,-1.55%,
CCC1CC(CSc2ncn[nH]2)OC1=O (stereo unspecified),-23.1%,
CCc1c(C(=O)NCc2ccc3c(c2)OCO3)[nH]c(C)c1C(C)=O,,0.891 µM (active)
CCc1nnc(NS(=O)(=O)c2ccc(N=Cc3c(C)[nH]n(-c4ccc(C)cc4)c3=O)cc2)s1,,22.4 µM (active)
C[C@H]1CN(CCO)CCN1c1ccccc1,14.2% [at 11.4 µM],
Oc1ccc(-c2[nH]ncc2-c2ccc(Cl)cc2)c(O)c1,,0.562 µM (active)
Cc1cccc(OCCn2c(S(=O)(=O)O)nc3ccccc32)c1,-2.49%,
Cc1ccnc(N)c1,-10.5%,
Cc1ccc(NC(=O)C(C)N2C(=O)C3C4CC(C(Br)C4Br)C3C2=O)cc1 (stereo unspecified),,5.62 µM (active)
CCN(CC)CC#CCC(C)(c1ccccc1)c1ccccc1,-27.1% [at 2.29 µM],
CC(C)(C)c1ccc(C(=O)NCCC(=O)NCc2ccco2)cc1,,14.1 µM (active)
CC1(C)C(=O)C(c2ccccc2)=C2CN3C(=O)N(CCc4ccccc4)C(=O)C3(Cc3ccccc3)C=C21 (stereo unspecified),,2 µM (active)

SMILES,"activity, negative = inhibition",AC50
COc1ccccc1OCCCOc1ccc([N+](=O)[O-])cc1Cl,,14.1 µM (active)
Cn1c(CCN2CCCCC2)nc2cc([N+](=O)[O-])ccc21,9.92%,
CC(=O)OC[C@@H]1O[C@@H](O/N=C2/C[C@@H](O)[C@@H](O)[C@@H]3[C@@H]4C(=O)N([C@@H](C)c5ccccc5)C(=O)[C@H]4CC[C@H]23)[C@H](OC(C)=O)[C@H](OC(C)=O)[C@@H]1OC(C)=O,-29.1% [at 11.4 µM],
CCNC(=O)c1c(NC(C)=O)sc2c1CCCC2,,inactive
Clc1ccccc1-c1nc(NCc2cccnc2)c2ccccc2n1,,2.51 µM (active)
COc1ccccc1-c1nc(NCc2cnc(C)cn2)c2ccccc2n1,,15.8 µM (active)
CC(C)(C)[Si](C)(C)c1c2c(nc3ccc(OCc4ccccc4)cc13)-c1cccc(=O)n1C2,,15.8 µM (active)
CN(C)c1ncc2nc(-c3cc(F)cc(F)c3)c(=O)n(CCc3ccccc3)c2n1,-13%,
CCCCN(CC)S(=O)(=O)c1ccc(C(=O)Nc2nnc(CSC)o2)cc1,2.56% [at 11.4 µM],
CN(C)CCNCCN,-3.91% [at 11.4 µM],
Cc1cc(C)n(C(=O)CCCCCCCCC(=O)n2nc(C)cc2C)n1,,4.47 µM (active)
CCCOc1cccc(-c2cc(-c3n[nH]c(=S)n3CC)c3ccccc3n2)c1,,10 µM (active)
COC(=O)C(NNc1ccccc1)(NC(=O)c1ccccc1F)C(F)(F)F (stereo unspecified),,1.58 µM (active)
CN(C)CN1C(=O)S/C(=C2/C(=O)N(CN(C)C)c3ccccc32)C1=O,4.92% [at 11.4 µM],
OC[C@@H]1NC[C@@H](O)[C@@H](O)[C@H]1O,-1.36%,
Cn1cc(-c2nc3cnc(Oc4ccccc4)nc3n(Cc3cccs3)c2=O)c2ccccc21,-4.55%,
C=CCNC(=O)c1ccc2nc(-c3ccccc3)c(-c3ccccc3)nc2c1,,7.08 µM (active)
CCN(CC)S(=O)(=O)c1ccc(OC)c(NC(=O)c2cc([N+](=O)[O-])ccc2Cl)c1,,12.6 µM (active)
C[C@H](N)C(=O)O,-5.91%,
O=C(O)c1ccc(CSc2nc3ccccc3o2)cc1,23.1%,
Cc1nc2ccccc2nc1SCC(=O)N1CCC(C)CC1,3.87% [at 2.29 µM],
Clc1ccccc1-c1nc(NCCN2CCOCC2)c2ccccc2n1,,15.8 µM (active)
